# MLL AF4-AF9 inh: inhibitors of human MLL-AF4/AF9 interaction | 350,000 compounds, 0.47% hits | inhibition, % at 10 µM | P42568 | AlphaScreen, biotin-AF4 peptide binding to FLAG-AF9;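 active = every replicate reaching a set inhibition limit, whatever the replicate mean, cut at about 25% in these data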;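 also: 0% = plate neutral control median and 100% = total signal loss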
# DENV2 CPE: protects cells from dengue virus 2 cytopathic effect | DENV2-infected cells, cytopathic effect rescue, plate reader | CPE inhibition, % at 9.99 µM | 350,000 compounds, 1.7% hits; in the data active = CPE inhibition above about 20%, passing the limit was not always enough; tested in BHK-21 cells;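 also: 0% = median of neutral control wells and 100% = median of positive control wells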
# PDI turbidity: inhibitors of human protein disulfide isomerase. P07237. PDI insulin aggregation turbidity, A650, 90 min. inhibition, % at 10 µM. 350,000 compounds, 0.052% hits. AID 588391;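 active = mean inhibition across replicates of 30% or more, whatever share of single replicates reach that level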
# ERAP1 inh: inhibitors of human ERAP1 aminopeptidase; recombinant ERAP1, Leu-AMC fluorescence, 60 min; inhibition, % at 10.7 µM; 340,000 compounds, 0.15% hits; AID 652197;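 active = mean replicate inhibition of at least 30%, or all replicates individually reaching that 30% level; inactive = mean below 30% and not every replicate reaching it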;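 also: 0% = neutral control wells and 100% = L-leucinethiol positive control wells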
# ERp5 inh: ERp5 (human) disulfide isomerase inhibition; Q15084; ERp5 insulin aggregation, absorbance 650 nm, 90 min; inhibition, % at 9.99 µM; 350,000 compounds, 0.05% hits;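 active = mean replicate inhibition above about 25%, with every replicate also reaching it, limit read from the data, passing the limit was not always enough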
# Target sequence (Q15084 whole entry, looked up): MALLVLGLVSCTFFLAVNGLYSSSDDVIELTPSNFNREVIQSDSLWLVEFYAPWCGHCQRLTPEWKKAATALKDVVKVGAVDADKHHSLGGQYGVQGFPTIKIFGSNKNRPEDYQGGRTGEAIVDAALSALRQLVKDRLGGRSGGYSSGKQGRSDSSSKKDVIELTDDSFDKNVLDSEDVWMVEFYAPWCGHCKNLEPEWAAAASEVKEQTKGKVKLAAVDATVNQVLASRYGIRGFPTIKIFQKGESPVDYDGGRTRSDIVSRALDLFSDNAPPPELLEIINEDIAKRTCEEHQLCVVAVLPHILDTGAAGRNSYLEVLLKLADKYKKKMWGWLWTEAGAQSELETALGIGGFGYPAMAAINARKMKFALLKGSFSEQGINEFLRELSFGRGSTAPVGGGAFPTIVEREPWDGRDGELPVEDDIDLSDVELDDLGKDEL
# * marks the source's active call; other numbers are inactive results; ? = inconclusive; nt = not tested or not shown. Only some compounds are listed: those with a hit (about 1.8% of all), similar ones and a draw of the others.
SMILES,MLL AF4-AF9 inh,DENV2 CPE,PDI turbidity,ERAP1 inh,ERp5 inh
CCN(Cc1ccccc1)S(=O)(=O)c1ccc(C(=O)N(CCCN(C)C)c2nc3cc(C)cc(C)c3s2)cc1,2.2,78.2*,17.9,1.3,2.7
Cc1nnc(NC(=O)CSc2nnc(CC(=O)Nc3ccccc3Cl)n2C)s1,1.0,5.3,-4.9,-2.0,4.5
CNC[C@H]1Oc2ccc(NC(=O)c3ccncc3)cc2CC(=O)N([C@H](C)CO)C[C@@H]1C,-5.5,64.1*,nt,-2.2,-3.3
O=C(Nc1ccccc1)N1C[C@@H]2[C@H](c3ccccc31)[C@@H](CO)N2C(=O)c1ccccn1,-5.3,71.2*,nt,5.0,-0.8
O=C(Nc1ccc2c(c1)OCO2)N1C[C@@H]2N[C@H](C1)C2c1ccc(-c2ccccc2)cc1 (some centres not stated),30.6*,1.6,nt,nt,1.5
COC(=O)C1=C(C)N(Cc2ccc(Cl)cc2)C(=S)NC1c1ccc(Br)cc1 (configuration not stated),nt,25.4*,nt,2.5,-14.9
O=C(Nc1ccc(Cl)cc1)N[C@@H]1CC[C@H](CCNC(=O)c2cc(Cl)cc(Cl)c2)O[C@@H]1CO,-1.5,-9.9,nt,0.4,6.2
C[C@@H]1CN([C@@H](C)CO)C(=O)c2cc(NC(=O)Nc3ccc(F)cc3)ccc2O[C@H]1CN(C)C,-0.5,26.6*,nt,0.8,1.9
COc1ccc(S(=O)(=O)Nc2ccc3c(c2)CC(=O)N([C@@H](C)CO)C[C@@H](C)[C@H](CN(C)C(=O)Nc2cccc4ccccc24)O3)cc1,6.2,2.8,nt,0.4,nt
CCCCCCCC(=O)O,-2.6,?,nt,0.4,2.5
COc1ccc(C=C2SC(=S)N(CCCC(=O)Nc3ccc(C(=O)O)c(O)c3)C2=O)cc1OC,7.6,-6.6,-4.2,35.3*,10.9
C/C=C/c1ccc([C@@H]2[C@H](CO)N(C(=O)CC)C23CN(S(=O)(=O)CC)C3)cc1,-1.0,-10.6,nt,0.9,0.5
CCNc1ccc(C(=O)Nc2ccc3nc(C)sc3c2)cc1[N+](=O)[O-],2.0,33.4*,-7.8,0.7,2.5
COC(=O)C1=C(C)N(Cc2ccc(Br)cc2)C(=S)NC1c1cccc(Br)c1 (configuration not stated),nt,42.0*,nt,1.8,0.4
COc1ccc2c(c1)OC1(C)CC2C(C(=O)c2ccccc2OC)C(=O)N1 (configuration not stated),48.5*,2.0,-3.9,-2.9,-3.9
COc1ccc(-c2ccc3c(c2)[C@H]2[C@H](CCN2C(=O)C2CCCC2)[C@H](CO)N3C)cc1,25.7*,15.6,nt,2.9,4.0
Cc1csc(NC(=O)CCSCCc2ccccn2)n1,42.4*,1.4,15.6,-1.5,-6.0
C[C@H]1CCCCO[C@H](CN(C)C(=O)Nc2ccc(C(F)(F)F)cc2)[C@@H](C)CN([C@@H](C)CO)C(=O)c2cc(NC(=O)Nc3ccccc3)ccc2O1,-1.0,12.4,nt,-1.2,-3.0
C[C@H](CO)N1C[C@H](C)[C@H](CN(C)C(=O)c2ccncc2)OCCCC[C@H](C)Oc2ccc(NC(=O)CCC(F)(F)F)cc2C1=O,nt,10.6,nt,nt,nt
Cc1nn(Cc2ccc(Cl)cc2)c(C)c1NC(=O)c1ccc([N+](=O)[O-])cc1,3.4,33.5*,-17.3,-1.1,-5.4
Cc1nnc(C)c2c(C)n(-c3ccccc3)c(C)c12,19.3,-1.2,-8.9,-1.9,1.6
CCCC(=O)Nc1ccc2c(c1)OC[C@@H](C)N(Cc1cccc(F)c1)C[C@H](C)[C@@H](OC)CN(C)C2=O,3.7,0.5,nt,-2.5,-0.6
C[C@@H]1CCCCO[C@@H](CN(C)Cc2ccc3c(c2)OCO3)[C@@H](C)CN([C@H](C)CO)C(=O)c2cc(N(C)C)ccc2O1,15.4,?,4.0,5.8,4.1
Cn1nc(C(F)(F)F)c(-c2ccc(Br)cc2)c1NC(=O)CSCC(=O)O,nt,58.1*,-1.0,1.0,-0.2
C[C@@H]1CN([C@H](C)CO)C(=O)c2cccc(NS(=O)(=O)c3ccc(Cl)cc3)c2O[C@H]1CN(C)Cc1ccccc1,2.4,25.0*,nt,0.2,8.4
SMILES,MLL AF4-AF9 inh,DENV2 CPE,PDI turbidity,ERAP1 inh,ERp5 inh
CC(C)NC(=O)N(C)C[C@H]1OCCCC[C@H](C)Oc2ccc(NS(=O)(=O)c3ccccc3)cc2C(=O)N([C@@H](C)CO)C[C@H]1C,0.0,4.9,nt,-0.3,-4.5
O=C(C[C@H]1CC[C@H]2[C@@H](COC[C@@H](O)CN2Cc2nccs2)O1)NCc1ccc(-c2ccccc2)cc1,-2.8,3.4,nt,0.8,-9.4
c1cc2cc(-c3c(-c4ccc5c(c4)OCO5)noc3-c3ccsc3)ccc2[nH]1,-1.4,120.0*,12.1,-2.6,-1.5
C[C@@H]1CN([C@@H](C)CO)C(=O)c2cc(C#CC3CCCC3)cnc2O[C@H]1CN(C)S(C)(=O)=O,0.7,5.1,nt,1.0,15.7
O=C(Cc1ccccn1)NCC[C@@H]1CC[C@H](NS(=O)(=O)c2ccc(Cl)cc2)[C@@H](CO)O1,-0.5,2.2,nt,-4.0,-2.6
O=C(NCc1ccco1)C1CCCN(c2ncnc3c2nc2n3CCCCC2)C1 (configuration not stated),2.8,25.3*,4.0,0.8,-3.7
OCCc1ccc(NCCc2cccs2)cc1,3.3,20.9*,nt,-2.1,-4.5

# Screens (PubChem)
